Screens (PubChem)
CYP2C9 inhib = blockers of cytochrome P450 2C9 activity – biochemical, luminescence, ADME assay, primary screen; P11712; CYP2C9 Supersomes, luciferin-H conversion; inhibition, % at 5 µM; 20% of 96,000 active; AID 777, 2007;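 active means blocking of liver enzyme CYP2C9 beyond about 50% at 5 µM, limit read from the data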
Target sequence (P11712 whole entry, looked up): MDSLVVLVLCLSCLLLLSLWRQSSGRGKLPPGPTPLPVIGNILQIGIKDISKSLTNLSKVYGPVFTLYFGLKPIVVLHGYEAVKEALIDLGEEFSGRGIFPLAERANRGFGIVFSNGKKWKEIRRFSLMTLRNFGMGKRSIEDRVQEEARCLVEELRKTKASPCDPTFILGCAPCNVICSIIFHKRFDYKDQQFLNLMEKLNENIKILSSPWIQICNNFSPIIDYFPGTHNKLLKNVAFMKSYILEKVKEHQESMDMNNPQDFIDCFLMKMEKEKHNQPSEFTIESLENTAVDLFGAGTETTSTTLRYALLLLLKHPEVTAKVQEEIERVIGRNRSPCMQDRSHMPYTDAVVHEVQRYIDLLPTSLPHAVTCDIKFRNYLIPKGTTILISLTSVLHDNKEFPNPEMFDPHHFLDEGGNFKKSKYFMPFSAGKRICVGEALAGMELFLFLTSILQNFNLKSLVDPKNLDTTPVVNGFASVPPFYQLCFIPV
CYP2C19 activ = human CYP2C19 activators, primary screen, biochemical, luminescence. Cytochrome P450 2C19 (Homo sapiens), P33261. recombinant CYP2C19, luciferin-H EGE luminescence; hits give high values; 0 = fully inhibited enzyme, 1 = untreated enzyme. activation factor at 5 µM. 96,000 tested, under 10 active. AID 1025, 2008;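 active means activation factor of at least 2 at 5 µM in the primary screen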;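 further: 0 = wells with 2.5 mM tranylcypromine and 1 = vehicle-only wells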
CYP2C9 act = human CYP2C9 activators, primary screen, biochemical, luminescence; Cytochrome P450 2C9 (Homo sapiens), P11712; recombinant CYP2C9, luciferin-H conversion; hits give high values; factor 1 = untreated enzyme, 0 = blocked; activation factor at 5 µM; 1.4% of 96,000 active;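 active means activation factor of 2 or more for CYP2C9 at a 5 µM dose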;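 further: 0 = sulfaphenazole-blocked wells and 1 = vehicle-only wells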
PostGolgi yeast = phenotypic screen on post-Golgi transport, primary screen. post-Golgi transport phenotypic cell assay. inhibition, % at 10 µM. 0.9% of 98,000 active. AID 739, 2007;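 further: yeast cells grown in 1536-well plates; yeast grown about 18 h at 30C before absorbance read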
CYP2C19 inhib = blockers of cytochrome P450 2C19 activity – biochemical, luminescence, ADME assay, primary screen; P33261; CYP2C19 Supersomes, luciferin-H EGE luminescence, 30 min; inhibition, % at 5 µM; 21% of 96,000 active;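 active means CYP2C19 inhibition above a set limit at 5 µM in the primary screen, cut at about 50% in these data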;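 further: plate controls were negative control wells for no effect and 2.5 mM tranylcypromine positive control for full effect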
PostGolgi ctrl = growth inhibition of yeast control strain, primary screen, counter-screen for post-Golgi transport modulator project. efflux-deficient yeast background strain, growth absorbance A615, 16 h. inhibition, % at 10 µM. 5% of 98,000 active. AID 738, 2007
The depositor's hits bear a star; · = no result given. Shown are actives, neighbours in structure and some others; about 32% of the full set was active somewhere. Unless noted, no stated cut-off is given here; in the data, active means inhibition above about 30%; inactive means the rest.

SMILES	CYP2C9 inhib	CYP2C19 activ	CYP2C9 act	PostGolgi yeast	CYP2C19 inhib	PostGolgi ctrl
O=C(CCC(=O)N(CC(=O)NC1CCCCC1)Cc1ccco1)Nc1nccs1	14	0.9	0.9	6	13	7
COC(=O)c1ccc2c(=O)n(CCCCCC(=O)NCc3ccccc3)c(=O)[nH]c2c1	51*	0.8	0.5	-1	17	-3
COc1ccc2[nH]c(=O)c(C(c3nnnn3CC3CCCO3)N3CCc4ccccc4C3)cc2c1 (stereo unspecified)	23	1	0.8	-19	4	38*
CC(Oc1ccc(-c2ccccc2)cc1)C(=O)N1CCOCC1 (stereo unspecified)	56*	0.5	0.4	-2	55*	7
O=C1c2ccccc2C(Nc2ccccc2)N1c1cccnc1 (stereo unspecified)	14	0.3	0.9	-5	70*	19
NC(=O)c1ccccc1OCC(=O)NC12CC3CC(CC(C3)C1)C2	-17	0.9	1.2	-1	12	3
CC(C)(C)NC(=O)NC(=O)COC(=O)c1cc(=O)[nH]c2ccccc12	35	0.8	0.6	-24	15	8
COc1ccc(CNC(=O)CN2C(=O)C(C)N(c3ccc(C)cc3)C2=O)cc1 (stereo unspecified)	78*	0.1	0.2	-1	94*	-4
Oc1ccc(-c2nnc(SCC3CCCCC3)o2)cc1	-107	1	2.1*	-7	3	0
CC1(C)Cc2c(C#N)c(N3CCN(C(=O)c4ccco4)CC3)nc(-c3ccco3)c2CS1	·	·	·	6	·	21
CCOc1ccc(NC(=O)c2cccc(OC(=S)N3CCC(C)CC3)c2)cc1	74*	0.1	0.3	1	94*	15
COc1cc(-c2cc(N)n(S(=O)(=O)c3ccccc3)n2)cc(OC)c1OC	98*	0	0	1	96*	8
Clc1ccc(OCCCc2nc(-c3ccncc3)no2)c(Cl)c1	84*	0.1	0.2	92*	87*	95*
COCCN1C(=O)C(=O)/C(=C(/O)c2cccc(OC)c2)C1c1ccco1 (stereo unspecified)	-10	0.8	1.1	-4	16	32*
COc1ccc(OC)c(S(=O)(=O)N2c3cc(F)ccc3CCC2C)c1 (stereo unspecified)	61*	0.1	0.4	8	88*	4
COc1cc(-c2nn3c(-c4ccco4)nnc3s2)cc(OC)c1OC	28	1	0.7	·	1	·
Cc1c(C(=O)NCC2CCCO2)oc2ccc(S(=O)(=O)N3CCCC3)cc12 (stereo unspecified)	49	0.9	0.5	-2	13	10
O=C(NCc1ccccc1)C1C2C=CC3(CN(Cc4cccnc4)C(=O)C13)O2 (stereo unspecified)	-4	0.9	1	6	6	4
Cc1c(NS(=O)(=O)c2cccs2)c(=O)n(-c2ccccc2)n1C	29	0.4	0.7	23	55*	0
CCCCOC(=O)C(C)c1c(C)[nH]c(=S)[nH]c1=O (stereo unspecified)	6	0.9	0.9	-1	8	-2
O=C(O)C1CC(=O)N(Cc2ccccc2)C1 (stereo unspecified)	-40	1	1.4	2	-2	8
Cc1cc(C)nc(/N=C2\NC(=O)CC3C(=O)NCCN23)n1 (stereo unspecified)	·	·	·	7	·	5
COc1ccc(-c2nnc(SCC(=O)Nc3ccc(C)cc3)n2C)cc1	40	0.7	0.6	0	29	10
COC(=O)c1ccc(S(=O)(=O)N2CCCCCC2)cc1	26	0.6	0.7	1	44	7
Cc1c(O)c(CN2CCCC2)cc2c3c(c(=O)oc12)CCC3	52*	0.6	0.5	-6	36	2
SMILES	CYP2C9 inhib	CYP2C19 activ	CYP2C9 act	PostGolgi yeast	CYP2C19 inhib	PostGolgi ctrl
CSc1ccccc1-c1nnc(-c2ccccc2)o1	-136	1	2.4*	15	3	18
CCOC(=O)c1c(NC(=O)c2cccnc2)sc(C)c1C	20	0.9	0.8	13	12	12
Fc1cccc(Cl)c1Cn1nnc2c(-n3ccnc3)ncnc21	66*	0.1	0.3	-1	95*	11
Cc1cccnc1NC(=O)C1CCN(S(=O)(=O)c2ccc3c(c2)CCC(=O)N3)CC1	26	0.9	0.7	-2	6	10
COc1ccc2cc(C(c3nnnn3C3CCCC3)N3CCc4ccccc4C3)c(=O)[nH]c2c1 (stereo unspecified)	48	0.7	0.5	3	26	-7
[N-]=[N+]=CC(=O)c1ccnc(C(=O)C=[N+]=[N-])c1	5	1.1	1	29	-5	11
CCOC(=O)CCP(=O)(O)C(C)(O)c1ccccc1 (stereo unspecified)	-11	1.1	1.1	-2	-13	8
CCSc1nnc(NC(=O)c2ccccn2)s1	22	0.8	0.8	13	22	7
O=C(CCCN1C(=O)c2ccccc2C1=O)N1CCC(c2ccccc2)C1 (stereo unspecified)	67*	0.2	0.3	0	79*	-1
O=C(Nc1ccn(Cc2c(F)c(F)cc(F)c2F)n1)c1ccc(COc2ccccc2Cl)cc1	66*	0.7	0.3	5	32	7
COc1ccccc1CNc1nc2nc(C)cc(=O)n2[nH]1	17	0.9	0.8	9	6	-2
CCCOc1ccccc1C1NC(=O)NC(C)=C1C(=O)OCCOCC (stereo unspecified)	21	0.8	0.8	9	24	2
Cc1ccc(SCC(=O)Nc2cccc(C(=O)NC(C)(C)C)c2)cc1	58*	0.7	0.4	11	27	7
Cc1cc(NC(=O)CSc2nc(-c3ccc(F)cc3)cs2)no1	-8	0.9	1.1	0	12	-6
CC(C)Cn1c(-c2cccs2)nc2nc3ccccc3nc21	26	0.9	0.7	-1	6	38*
Oc1ccccc1C1N=C(c2ccccc2)NC(c2ccccc2)=N1	31	0.9	0.7	8	10	-1
Cn1cc(Cl)c(C(=O)Nc2cccc(Cl)c2Cl)n1	16	0.5	0.8	1	49	12
Cn1c(SCCS(=O)(=O)c2ccc(Cl)cc2)nnc1-c1ccccc1	19	0.6	0.8	10	42	15
